This is part of a sample that, as a whole, favours compounds with a hit. Of some 83,000 tested, about 20% had one in any assay.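 Compound tested at a single concentration for 48 hours in 96-well plates; a percent growth value below 10 was scored as active.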 Unmarked numbers belong to inactive results. Active and inactive are the calls of the source.
How the values were obtained:
Experiment in all cases: NCI-60 one-dose screen, 48 h (100 = growth as untreated, 0 = no growth, -100 = all killed)
Conditions in all cases: 10 µM unless noted
[1] = system: SR leukemia
[2] = system: RPMI-8226 leukemia
[3] = system: OVCAR-8 ovarian
[4] = system: OVCAR-5 ovarian
[5] = system: OVCAR-4 ovarian
[6] = system: SK-OV-3 ovarian
[7] = system: IGROV1 ovarian
[8] = system: OVCAR-3 ovarian
[9] = system: HS 578T breast
[10] = system: NCI/ADR-RES ovarian

For `COc1cc2c(=O)n(CC3CCCCC3)c3c4cc[nH]c4ncc3c2cc1OC`, the growth [1] was 6.22% (active), the growth [2] was 34.5% and the growth [3] was 26.9%. The growth [4] was 52.3%, the growth [5] was 19.3% and the growth [6] was 47.7%. The growth [7] was 23.6%, the growth [8] was 38.7% and the growth [9] was -4.62% (active). The growth [10] was 33.8%.
`COc1ccc(S(=O)(=O)NCCCNc2cc(-c3c(-c4cccc(OC)c4)nc4sccn34)ccn2)cc1` gave a growth [1] of 43.5%, a growth [2] of 13.1% and a growth [3] of 38.5%. It also gave a growth [4] of 86.3%, a growth [5] of 36.4% and a growth [6] of 73.4%. It also gave a growth [7] of 51.8%, a growth [8] of 52.1% and a growth [9] of 62.9%. It also gave a growth [10] of 32.5%.
In the case of `COc1ccc2nc3cc(Cl)ccc3c(N3CCN(c4nccc(Nc5ccc(Cl)cc5)n4)CC3)c2c1`, the growth [1] is reported as 30.4%, the growth [2] is reported as 43.9% and the growth [3] is reported as 80.7%. For the same compound, the growth [4] was 90.6%, the growth [5] was 60.7% and the growth [6] was 88.4%. The growth [7] was 83.1%, the growth [8] was 49.5% and the growth [9] was 84.3%. It also gave a growth [10] of 80.7%.
Compound `COc1ccc(-n2cc(-c3ccccc3)c3c(SCC(=O)N/N=C/c4ccc([N+](=O)[O-])cc4)ncnc32)cc1` has a growth [1] of 108%, a growth [2] of 108% and a growth [3] of 103%. For the same compound, the growth [4] was 99.2%, the growth [5] was 102% and the growth [6] was 109%. The growth [7] was 108%, the growth [8] was 105% and the growth [9] was 105%. It also gave a growth [10] of 91.3%.
`CC(C)(C)n1cc(-c2ccnc(NCCNS(=O)(=O)c3ccccc3)c2)c(-c2cccc(O)c2)n1` gave a growth [1] of 27.3%, a growth [2] of 22.2% and a growth [3] of 67.2%. For the same compound, the growth [4] was 78.4%, the growth [5] was 60.6% and the growth [6] was 88.4%. The growth [7] was 76%, the growth [8] was 74.4% and the growth [9] was 62.4%. For the same compound, the growth [10] was 74.8%.
`Nc1nc(SCc2ccccc2)c2ncn(C3CCCC3)c2n1` showed a growth [1] of 81.4%, a growth [2] of 92.9% and a growth [3] of 110%. The growth [4] was 96.4%, the growth [5] was 101% and the growth [6] was 107%. It also gave a growth [7] of 98.1%, a growth [8] of 112% and a growth [9] of 139%. For the same compound, the growth [10] was 92.5%.
`NS(=O)(=O)c1ccc(Nc2nc3n[nH]c(Nc4ccccc4)c3c(=O)[nH]2)cc1` gave a growth [1] of 94.1%, a growth [2] of 107% and a growth [3] of 100%. For the same compound, the growth [4] was 111%, the growth [5] was 105% and the growth [6] was 84.4%. For the same compound, the growth [7] was 102%, the growth [8] was 106% and the growth [9] was 103%. The growth [10] was 99.7%.
In the case of `CCCCCCCCCCCCCC1=NCCN1CCO`, the growth [1] is reported as -4.54% (active), the growth [2] is reported as 21% and the growth [3] is reported as 52.6%. The growth [4] was 79.1%, the growth [5] was 169% and the growth [6] was 107%. For the same compound, the growth [7] was 13.3%, the growth [8] was 164% and the growth [9] was 37.9%. For the same compound, the growth [10] was 84.5%.
`COc1ccc(-c2csc(NC(=O)CN3CCN(c4cc5c(cc4F)c(=O)c(C(=O)O)cn5C4CC4)CC3)n2)cc1` was tested, and the growth [1] was 16.7%, the growth [2] was -9.43% (active) and the growth [3] was 9.73% (active). For the same compound, the growth [4] was 37.4%, the growth [5] was 40.8% and the growth [6] was -4.37% (active). It also gave a growth [7] of 38.5%, a growth [8] of 12.7% and a growth [9] of 16.5%. It also gave a growth [10] of 60.7%.
Compound `Cc1ccccc1CCO` has a growth [1] of 88.7%, a growth [2] of 108% and a growth [3] of 100%. It also gave a growth [4] of 95.9%, a growth [5] of 106% and a growth [6] of 98%. It also gave a growth [7] of 95.4%, a growth [8] of 106% and a growth [9] of 100%. The growth [10] was 101%.
With `O=C1Nc2ccc(Br)cc2C12CC(c1ccccc1)=NN2` (stereo not given) the growth [1] was 12.5%, the growth [2] was 28.3% and the growth [3] was 61%. For the same compound, the growth [4] was 82%, the growth [5] was 67.5% and the growth [6] was 48.4%. The growth [7] was 52.6%, the growth [8] was 24.1% and the growth [9] was 47%. For the same compound, the growth [10] was 40.8%.
With `CCN(C(=O)CN1CCN(c2cc3c(cc2F)c(=O)c(C(=O)O)cn3C2CC2)CC1)c1nc(-c2ccc(OC)cc2)cs1` the growth [1] was 23.7%, the growth [2] was 3.09% (active) and the growth [3] was 59.6%. It also gave a growth [4] of 92%, a growth [5] of 37.2% and a growth [6] of 97.1%. The growth [7] was 67.4%, the growth [8] was 6.96% (active) and the growth [9] was 81.8%. The growth [10] was 59.3%.
In the case of `C[C@@]1(N2C(=O)OC[C@@H]2c2ccccc2)C(=O)N([C@H](CC(=O)N2CCC(N3CCCCC3)CC2)C(=O)NCc2cccc(C(F)(F)F)c2)[C@@H]1/C=C/c1ccccc1`, the growth [1] is reported as -38.4% (active), the growth [2] is reported as 37.1% and the growth [3] is reported as 89.8%. The growth [4] was 115%, the growth [5] was 66.3% and the growth [6] was 78.9%. The growth [7] was 72.1%, the growth [8] was 73.2% and the growth [9] was 66.1%. For the same compound, the growth [10] was 81.8%.
With `CN1CCOCCOCCOc2ccccc2NC(=O)c2nc(cnc2N)-c2ccc(cc2)S1(=O)=O` the growth [1] was -16.3% (active), the growth [2] was 30.3% and the growth [3] was 64%. For the same compound, the growth [4] was 148%, the growth [5] was 46.1% and the growth [6] was 41%. It also gave a growth [7] of 50.8%, a growth [8] of 43.7% and a growth [9] of 66.4%. For the same compound, the growth [10] was 43.5%.
In the case of `CCN(CC)CCCNc1cc(OC)cc2nc3cc(Cl)ccc3nc12`, the growth [1] is reported as -34.6% (active), the growth [2] is reported as -14.3% (active) and the growth [3] is reported as -8.47% (active). For the same compound, the growth [4] was -39.3% (active), the growth [5] was -11% (active) and the growth [6] was 6.29% (active). For the same compound, the growth [7] was -29.9% (active), the growth [8] was -48.9% (active) and the growth [9] was 23.3%. For the same compound, the growth [10] was -50.2% (active).
Work on `c1ccc2sc(SCCCn3ccnc3)nc2c1` yielded a growth [1] of 87.9%, a growth [2] of 79% and a growth [3] of 88.2%. The growth [4] was 118%, the growth [5] was 93.2% and the growth [6] was 90.2%. For the same compound, the growth [7] was 103%, the growth [8] was 86.4% and the growth [9] was 102%. The growth [10] was 94.2%.
`CC1=C(C)C(=O)OC([C@](C)(O)[C@]2(O)CC[C@@]3(O)[C@@H]4C[C@H]5O[C@]56CC=CC(=O)[C@]6(C)[C@H]4CC[C@]23COC(=O)c2ccc(C)o2)C1` (stereo not given in full) was tested, and the growth [1] was 2.88% (active), the growth [2] was -17.3% (active) and the growth [3] was -13.8% (active). For the same compound, the growth [4] was -69.8% (active), the growth [5] was -32.9% (active) and the growth [6] was -51.7% (active). The growth [7] was -54.4% (active), the growth [8] was -96.2% (active) and the growth [9] was 3.52% (active). It also gave a growth [10] of 14.5%.
`COc1ccc(-c2nc(Nc3cc(C)[nH]n3)c3ccccc3n2)cc1` showed a growth [1] of 23.7%, a growth [2] of 50.7% and a growth [3] of 83.8%. It also gave a growth [4] of 59.8%, a growth [5] of 60.1% and a growth [6] of 53.1%. For the same compound, the growth [7] was 1.47% (active), the growth [8] was 52.2% and the growth [9] was 2.72% (active). The growth [10] was 74.3%.
Work on `CCCCNc1ccc2c3c1cccc3c(=O)n1c3ccccc3nc21` yielded a growth [1] of 15.6%, a growth [2] of 80.5% and a growth [3] of 106%. For the same compound, the growth [4] was 110%, the growth [5] was 85.8% and the growth [6] was 96.4%. It also gave a growth [7] of 41.8%, a growth [8] of 95.3% and a growth [9] of 93.1%. For the same compound, the growth [10] was 91.3%.
With `COc1ccc(CCN2CCCn3c2nc2ccccc2c3=O)cc1` the growth [1] was 24.8%, the growth [2] was 29.9% and the growth [3] was 28.8%. It also gave a growth [4] of 41.6%, a growth [5] of 41.9% and a growth [6] of 53.7%. The growth [7] was 40.3%, the growth [8] was -4.64% (active) and the growth [9] was 38.9%. It also gave a growth [10] of 14.7%.
With `CCCCCCCCOC(=O)CC[C@@H](C)[C@H]1CC[C@H]2[C@@H]3[C@H](OC(=O)CCN)C[C@@H]4C[C@H](OC(=O)CCN)CC[C@]4(C)[C@H]3C[C@H](OC(=O)CCN)[C@]12C` the growth [1] was -12.9% (active), the growth [2] was 77.8% and the growth [3] was 69.5%. It also gave a growth [4] of 92.1%, a growth [5] of 75.7% and a growth [6] of 90.9%. For the same compound, the growth [7] was 77.2%, the growth [8] was 108% and the growth [9] was 79.5%. It also gave a growth [10] of 101%.
In the case of `O=C1c2cc3c(cc2-c2c1c1cc(Cl)c(Cl)cc1c(=O)n2CCCn1ccnc1)OCO3`, the growth [1] is reported as -13.4% (active), the growth [2] is reported as -0.183% (active) and the growth [3] is reported as 8.55% (active). For the same compound, the growth [4] was 25.9%, the growth [5] was 30.1% and the growth [6] was -3.8% (active). The growth [7] was 24.4%, the growth [8] was 5.18% (active) and the growth [9] was 66.7%. The growth [10] was 4.47% (active).
With `Oc1ccccc1/C=N/Nc1ccc2ccccc2n1` the growth [1] was 8.32% (active), the growth [2] was 35.2% and the growth [3] was 33.2%. For the same compound, the growth [4] was 81%, the growth [5] was -0.697% (active) and the growth [6] was 43%. The growth [7] was 28.1%, the growth [8] was 8.79% (active) and the growth [9] was 79.3%. For the same compound, the growth [10] was 22.9%.
With `Cc1ccc(S(=O)(=O)n2cc(-c3csc(-c4cn(C)c5ncccc45)n3)c3ccccc32)cc1` the growth [1] was 2.53% (active), the growth [2] was 71.1% and the growth [3] was 80.5%. For the same compound, the growth [4] was 81.9%, the growth [5] was 71.5% and the growth [6] was 70.2%. For the same compound, the growth [7] was 56.3%, the growth [8] was 30.3% and the growth [9] was 85.8%. For the same compound, the growth [10] was 43.3%.
With `Cc1ccc2c(NCCCN(C)C)c3c(C)nn(C)c3nc2c1` the growth [1] was 5.55% (active), the growth [2] was 27.8% and the growth [3] was -5.26% (active). It also gave a growth [4] of 39.3%, a growth [5] of 28.7% and a growth [6] of 39.2%. It also gave a growth [7] of 29.2%, a growth [8] of 49.3% and a growth [9] of 74.1%. For the same compound, the growth [10] was 45.3%.
In the case of `Oc1ccc2c(=S)cc(-c3ccc(Br)cc3)oc2c1O`, the growth [1] is reported as 1.21% (active), the growth [2] is reported as -8.44% (active) and the growth [3] is reported as -6.62% (active). The growth [4] was 67.9%, the growth [5] was -1.04% (active) and the growth [6] was 62.3%. The growth [7] was 19%, the growth [8] was -21.7% (active) and the growth [9] was 84%. For the same compound, the growth [10] was -8.87% (active).
In the case of `CCCCCCCCCC(=O)Oc1ccc(/C(=C(/C)Cc2cccc(OC)c2)c2ccc(OCCN(C)C)cc2)cc1`, the growth [1] is reported as 106%, the growth [2] is reported as 106% and the growth [3] is reported as 108%. For the same compound, the growth [4] was 101%, the growth [5] was 115% and the growth [6] was 113%. For the same compound, the growth [7] was 110%, the growth [8] was 109% and the growth [9] was 108%. It also gave a growth [10] of 98.4%.

From PubChem BioAssay (NCI)
